About 79,000 compounds went through this panel and 15% of them were active in at least one assay; those are over-represented in the sample as a whole. Cut-off read from the data, not from the text of the source: active = growth inhibition above about 70%; inactive = the rest.
Tests used:
[1] = NCI Yeast Anticancer Drug Screen. Data for the rad50 strain (AID 155);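 note: 0% = growth of vehicle-only cultures of the same strain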; settings: S. cerevisiae rad50 strain growth inhibition; at 50.0 µM; stronger effect = higher value
Summary of the method: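 Yeast carrying a defined DNA repair defect were exposed to test compounds, and growth was compared with vehicle-treated controls to give percent inhibition.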

[2] = NCI Yeast Anticancer Drug Screen. Data for the mec2-1 strain (AID 157); settings: S. cerevisiae mec2-1 strain, at 50.0 µM, stronger effect = higher value
Summary of the method: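 Using mec2-1 yeast: add compound, measure growth, express inhibition versus vehicle-treated cultures.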

[3] = NCI Yeast Anticancer Drug Screen. Data for the sgs1 mgt1 strain (AID 161);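 note: 0% = growth of cultures given vehicle only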; settings: S. cerevisiae sgs1 mgt1 strain, at 50.0 µM, stronger effect = higher value
Summary of the method: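 This yeast growth screen uses a strain with defined DNA-repair lesions; compound-treated growth is compared with vehicle-treated growth.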

[4] = NCI Yeast Anticancer Drug Screen. Data for the cln2 rad14 strain (AID 165);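 note: 0% = growth equal to vehicle treated cultures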; settings: S. cerevisiae cln2 rad14 strain, at 50.0 µM, stronger effect = higher value
Summary of the method: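 Yeast strain cln2 rad14, bearing defects in cell cycle control and DNA repair, serves as the test system; values reflect growth inhibition compared with vehicle.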

[5] = NCI Yeast Anticancer Drug Screen. Data for the bub3 strain (AID 167); settings: S. cerevisiae bub3 mutant strain, at 50.0 µM, stronger effect = higher value
Summary of the method: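 Compounds were applied to a genetically altered yeast strain carrying a cell-cycle control defect. Growth inhibition was scored against vehicle-treated controls.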

[6] = NCI Yeast Anticancer Drug Screen. Data for the mlh1 rad18 strain (AID 175); settings: S. cerevisiae mlh1 rad18 strain growth inhibition; at 50.0 µM; stronger effect = higher value
Summary of the method: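 Steps: expose repair-defective yeast to compound; measure growth; express inhibition against vehicle-treated controls.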

Measured: growth inhibition

N#Cc1c(N)nc2c(c(-c3ccc(Cl)cc3)nn2-c2ccccc2)c1C#N
inactive: [1] -2.45% | [2] -17.4% | [3] -34.8% | [4] 11.1% | [5] -23.9% | [6] 6.1%

NOCCCCON
inactive: [1] -5.05% | [2] -6.8% | [3] 8.95% | [4] -66.8% | [5] 0.25% | [6] -7.05%

COC(=O)C(/C(=N\NC(N)=S)C(=O)Nc1ccccc1[N+](=O)[O-])c1cnc2ccccc2n1 (stereo not given)
inactive: [1] 5% | [2] -14.7% | [3] -8.55% | [4] 2.1% | [5] -19.1% | [6] -18.7%

O=C1C=C(NCCCCC2CCCCC2)c2ccccc2C1=O
inactive: [1] 11.8% | [2] -3.25% | [3] 0.15% | [4] 11.2% | [5] -9.3% | [6] -4.6%

COC1(OC)CC2C(=O)N(Cc3ccccc3)C1C(S(=O)(=O)c1ccccc1)C2S(=O)(=O)c1ccccc1 (stereo not given)
inactive: [1] 27.6% | [2] 29.5% | [3] 45.5% | [4] -31.7% | [5] 50.2% | [6] 64.8%

S=C(Nc1ccc(N=Nc2ccccc2)cc1)SCc1ccc(Cl)cc1
inactive: [1] 28.4% | [2] 3.6% | [3] 20.6% | [4] 13.1% | [5] -2.75% | [6] 14%

CCOC(=O)CCC(NC(=O)c1ccc([N+](=O)[O-])cc1)C(=O)OCC (stereo not given)
inactive: [1] 29.6% | [2] -32.3% | [3] -7.3% | [4] -86.5% | [5] 7.7% | [6] 26.1%

c1ccc(COC[C@H]2O[C@@H](c3ccccc3)C[C@@H](OCc3ccccc3)C2OCc2ccccc2)cc1 (stereo not given in full)
inactive: [1] -20.3% | [2] -11.6% | [3] -1.95% | [4] -0.45% | [5] -11.6% | [6] 5.4%

C1=C[CH]([Sn]([CH]2C=Cc3ccccc32)([CH]2C=Cc3ccccc32)[CH]2C=Cc3ccccc32)c2ccccc21 (stereo not given)
inactive: [1] -14.2% | [2] -6.75% | [3] -1% | [4] -6.4% | [5] 1.2% | [6] -1.7%

COC(=O)C1c2ccccc2CC(=O)N1NC(=O)c1ccccc1 (stereo not given)
inactive: [1] -7.7% | [2] -2.95% | [3] -17.1% | [4] 4.5% | [5] 3.65% | [6] 16.6%

COCCCC12C=C(OC)C(=O)C=C1OC(c1cc(OC)c(OC)c(OC)c1)C2C (stereo not given)
inactive: [1] 0% | [2] -13.1% | [3] -36% | [4] -18% | [5] -32.5% | [6] -14.5%

Cc1cccc(/C=C/c2csnn2)n1
inactive: [1] -25.1% | [2] -6.75% | [3] -8.4% | [4] 14.6% | [5] -6.05% | [6] -15.2%

Cc1[nH]n(C(N)=S)c(=O)c1N=Nc1c(Cl)cccc1Cl
inactive: [1] 55.4% | [2] 14.9% | [3] 63.2% | [4] -37.4% | [5] 11.9% | [6] 51%

O=[N+]([O-])c1ccc(Oc2ccc3ccccc3c2)c([N+](=O)[O-])c1
inactive: [1] -1.4% | [2] -17.9% | [3] 1.8% | [4] -56.5% | [5] -9.75% | [6] -14.3%

COC1C(=O)OC(=O)C1OC (stereo not given)
inactive: [1] -73% | [2] -15.1% | [3] -1.05% | [4] -24.7% | [5] -8.55% | [6] 14.9%

Nc1nc2c([nH]c(=O)n2C2OC(CO)C(O)C2O)c(=O)n1N (stereo not given)
inactive: [1] 16.1% | [2] 6.2% | [3] 18.8% | [4] -13% | [5] 9.95% | [6] 5.2%

CC(CO)(CO)[N+](=O)[O-]
inactive: [1] 19.2% | [2] 9.65% | [3] -5.85% | [4] -46.5% | [5] 6.25% | [6] 19.9%

Nc1nnc(-c2ccc(Cl)cc2)o1
inactive: [1] 21.3% | [2] -1.8% | [3] 21.2% | [4] 1.1% | [5] 0.05% | [6] 5.8%

OCC(O)Cn1cnc2c(NO)ncnc21 (stereo not given)
inactive: [1] -18.2% | [2] -20.8% | [3] -8% | [4] -15.2% | [5] 4.85% | [6] 11.1%

CC1(C)SC(C)(C)C1=O
inactive: [1] -13.6% | [2] -7.35% | [3] -0.6% | [4] -36.8% | [5] 2.05% | [6] -5.15%

CCOC(=O)C1CC1c1ccccc1 (stereo not given)
inactive: [1] 6.1% | [2] -7.9% | [3] -0.25% | [4] -8.65% | [5] -3.6% | [6] 8.5%

CCc1nc(N)nc(N)c1-c1ccc(Cl)c(N=CN(C)C)c1
inactive: [1] 31.8% | [2] 23.1% | [3] 26.9% | [4] 29.8% | [5] 16.6% | [6] 51.5%

Cc1cc(O)c(C(C)C)cc1N=O
inactive: [1] 22.2% | [2] -7.25% | [3] 18.5% | [4] 16.6% | [5] -15.6% | [6] 6.35%

CC1OC(OC2C(CO)OC(O[C@H]3CC[C@@]4(C)C(=CC[C@H]5[C@@H]6C[C@@H]7O[C@]8(CC[C@@H](C)CN8)[C@@H](C)[C@@H]7[C@@]6(C)CC[C@@H]54)C3)C(O)C2O)C(O)C(O)C1O (stereo not given in full)
inactive: [1] -17.1% | [2] -26.6% | [3] -0.75% | [4] 15.2% | [5] 6.1% | [6] 1.7%

ClC1CC2CCC1C2 (stereo not given)
inactive: [1] 26.9% | [2] -20.8% | [3] 8.45% | [4] 7.75% | [5] -8.3% | [6] 9.1%

Cc1ccc2c(c1)[nH]c1ccccc12
inactive: [1] 15.3% | [2] 13.7% | [3] 26.2% | [4] -14.2% | [5] 22.6% | [6] 23.9%

Nc1nc(N)nc(SCC(=O)O)n1
inactive: [1] 8.55% | [2] -23.2% | [3] 2% | [4] 3.15% | [5] -2.05% | [6] 14.9%

CN(C)C(=S)/N=c1\ssc(=S)n1Cc1ccccc1
inactive: [1] -10.4% | [2] -24.9% | [3] -4.55% | [4] 16.4% | [5] -17.9% | [6] -86.5%

COC(OC)C1OC(C)(C)OC1C(OS(=O)(=O)c1ccc(C)cc1)C1COC(C)(C)O1 (stereo not given)
inactive: [1] -14.7% | [2] -7.8% | [3] 6.45% | [4] 1.95% | [5] 1.6% | [6] 12.7%

COC(=O)c1nc(N)nc(C(=O)OC)c1C(=O)c1cccc2ccccc12
inactive: [1] -33.5% | [2] -26.1% | [3] 1.65% | [4] -26.8% | [5] -33.3% | [6] -20.9%

CCOC(=O)c1n[nH]c(=S)[nH]c1=O
inactive: [1] -7.95% | [2] -1.8% | [3] -3.05% | [4] -16.9% | [5] 11.7% | [6] -14.9%

CNCC1OC(OC)C2OC(C)(C)OC12 (stereo not given)
inactive: [1] -5.05% | [2] 5.1% | [3] 8.15% | [4] -25.5% | [5] -21.1% | [6] 5.05%

NNC(=O)c1c(-c2cccnc2)cnc2ccccc12
inactive: [1] -29.4% | [2] -20.6% | [3] -29.3% | [4] -6.8% | [5] -4.8% | [6] -31.4%

COc1ccc(-n2[nH]c3c(cnc4ccccc43)c2=O)cc1
inactive: [1] 6.35% | [2] -33.9% | [3] -33% | [4] -10.8% | [5] -22.8% | [6] 2%

COc1ccc2c(c1)CCc1cc(OC)ccc1/[N+]([O-])=[N+]\2[O-]
inactive: [1] -1.2% | [2] 1.25% | [3] 6.8% | [4] -70.8% | [5] -5.1% | [6] 14.8%

From PubChem BioAssay (NCI)
